Laboratory results: PubChem BioAssay (NCI)
This is part of a sample that, as a whole, favours compounds with a hit. Of some 83,000 tested, about 20% had one in any assay.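 Single-concentration screen, 48 h exposure, 96-well plates. Endpoint: percent growth. Below 10 = active.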 Unmarked numbers belong to inactive results. Calls of active or inactive are those of the source.

What was measured:
Assay in all cases: NCI-60 one-dose screen, 48 h (100 = growth as untreated, 0 = no growth, -100 = all killed)
Details in all cases: 10 µM unless noted
DU-145 prostate = test system: DU-145 prostate
K-562 leukemia = test system: K-562 leukemia
MALME-3M melanoma = test system: MALME-3M melanoma
MDA-MB-231 breast = test system: MDA-MB-231 breast
RXF 393 renal = test system: RXF 393 renal
SF-268 CNS = test system: SF-268 CNS
SF-295 CNS = test system: SF-295 CNS
SF-539 CNS = test system: SF-539 CNS
UACC-257 melanoma = test system: UACC-257 melanoma
M14 melanoma = test system: M14 melanoma
HCT-15 colon = test system: HCT-15 colon
HT29 colon = test system: HT29 colon
SNB-75 CNS = test system: SNB-75 CNS
SNB-19 CNS = test system: SNB-19 CNS
U251 CNS = test system: U251 CNS
PC-3 prostate = test system: PC-3 prostate
SK-MEL-5 melanoma = test system: SK-MEL-5 melanoma
UACC-62 melanoma = test system: UACC-62 melanoma
LOX IMVI melanoma = test system: LOX IMVI melanoma
SK-MEL-28 melanoma = test system: SK-MEL-28 melanoma

Row | Structure (SMILES) | growth (DU-145 prostate) [%] | growth (K-562 leukemia) | growth (MALME-3M melanoma) | growth (MDA-MB-231 breast) | growth (RXF 393 renal) | growth (SF-268 CNS) [%] | growth (SF-295 CNS) | growth (SF-539 CNS) | growth (UACC-257 melanoma) | growth (M14 melanoma) | growth (HCT-15 colon) | growth (HT29 colon) | growth (SNB-75 CNS) | growth (SNB-19 CNS) [%] | growth (U251 CNS) [%] | growth (PC-3 prostate) | growth (SK-MEL-5 melanoma) | growth (UACC-62 melanoma) | growth (LOX IMVI melanoma) | growth (SK-MEL-28 melanoma)
1 | COc1ccc2c(c1)OC(N(C(C)=O)C(C)=O)=C(C#N)C2c1ccc(F)cc1 (stereo not given) | 37.9 | 10.2% | 62.5% | 53.1% | -2.33% (active) | 54.1 | 18.3% | 13.9% | 63% | 20.5% | 24.9% | 8.69% (active) | 8.71% (active) | 28.6 | 30.8 | 21.9% | 18.9% | 34.5% | 47.7% | 64.4%
2 | CN(CCNCc1ccccn1)CCNCc1ccccn1 | 11.3 | 2.92% (active) | -21.8% (active) | 1.53% (active) | -24.3% (active) | 20.3 | -6% (active) | 3.15% (active) | -35.8% (active) | -18.3% (active) | 9.87% (active) | 7.47% (active) | 12.9% | 44.7 | 11 | 5.04% (active) | -31.7% (active) | 4.5% (active) | 9.32% (active) | 10.7%
3 | c1ccc2nc(Cn3cc[n+](Cc4ccc5ccccc5n4)c3)ccc2c1 | 88.7 | 41.1% | 50.2% | 77.9% | 86.6% | 67.1 | 91.5% | 58.8% | 21.9% | 69% | 102% | 41.9% | 70.7% | 47.7 | 44.2 | 42.6% | 16.9% | 54.6% | 75.4% | 63.8%
4 | COc1cc(Br)c(-c2nc(-c3ccccc3)c(-c3ccccc3)n2Cc2ccccc2)cc1OC | 72.6 | 31.5% | 57.8% | 71.2% | 72.2% | 67.9 | 34.5% | 76% | 59.2% | 53.1% | 47.4% | 32.3% | 86.7% | 67.2 | 64.1 | 29.7% | 54% | 53.1% | 61.3% | 91.1%
5 | COc1ccccc1N1CCN(CCCOc2ccc(OCCCN3CCN(c4ccccc4OC)CC3)c(C(=O)c3cc(OC)c(OC)c(OC)c3)c2)CC1 | 105 | 67.6% | 113% | 113% | 126% | 110 | 109% | 107% | 107% | 108% | 140% | 101% | 120% | 102 | 118 | 95.9% | 87.6% | 109% | 116% | 115%
6 | CN1CCN(CC(O)COc2c(Br)c(Br)c(Br)c3c2OC(C)(C)C3)CC1 (stereo not given) | 89.9 | -16.5% (active) | -36.9% (active) | 49.7% | 29.4% | 63.8 | 38.7% | 58.3% | 99.9% | -53.5% (active) | 28.7% | -12.8% (active) | 90.7% | 92.7 | 56.4 | 53% | -86% (active) | -59.5% (active) | 4.05% (active) | -89.2% (active)
7 | COc1ccc(OCC(O)CN2CCN(c3ccc(Cl)cc3)CC2)cc1 (stereo not given) | 112 | 105% | 106% | 88.1% | 98% | 105 | 92.1% | 95.5% | 81.9% | 102% | 105% | 98.5% | 84.7% | 85.7 | 94.5 | 104% | 84.3% | 84.9% | 91.4% | 114%
8 | O=c1c2ccccc2sc2c(NCCN3CCOCC3)nc3ccccc3c12 | 56 | -11.7% (active) | 52.2% | 28.9% | 11.8% | 66.9 | -7.24% (active) | 47.3% | 79.8% | 5.59% (active) | 27.1% | 8.68% (active) | 42.8% | 79.3 | 42.3 | 43.2% | 54.8% | 33.3% | 5.67% (active) | 69.4%
9 | COc1cc(C(=O)C[n+]2ccccc2)ccc1OC(C)=O | 106 | 101% | 105% | 102% | 92% | 98.4 | 97.4% | 94.3% | 95.4% | 94.9% | 103% | 108% | 87.6% | 98.6 | 98.9 | 89.9% | 98% | 97.1% | 101% | 107%
10 | [2H]c1nc(Nc2ncc(F)c(-c3cc(F)c4nc(C)n(C(C)C)c4c3)n2)c([2H])c([2H])c1CN1CCN(CC)CC1 | 59 | -15.9% (active) | 85.9% | 55.5% | -8% (active) | 54 | 59.2% | 67.2% | 72.3% | 46.3% | 33.2% | 31.5% | 26.5% | 61.8 | 46.1 | 47.8% | 27.5% | 62.5% | 37% | 60.5%
11 | C=CC(=O)NC(=O)Nc1ccccc1Cl | 48.4 | 41.2% | 83% | 72.4% | 88.7% | 96.7 | 101% | 72.3% | 71.9% | 70% | 67.9% | 70.2% | 83.8% | 72.5 | 81.7 | 78.2% | 96.6% | 93.4% | 86.1% | 109%
12 | COc1ccc(Cl)cc1NC(=O)c1cc2c([nH]1)-c1nc(NC(=O)C(C)C)sc1CC2 | 96.2 | 76.4% | 104% | 113% | 109% | 94.9 | 101% | 26% | 92.7% | 101% | 95.4% | 87% | 92.2% | 110 | 96.5 | 87.6% | 77.6% | 91.7% | 95% | 112%
